The results in this text go back to PubChem BioAssay (NCATS).

Results filed as inconclusive are left out. Activity calls are given as the source filed them. Unless noted, calls come from the whole dose curve; as a rule, active = well fitted inhibition curve with a large enough effect; inconclusive = small, poorly fitted or top-dose-only effect; inactive = no such curve, though single readings can be large or run the other way.

A short description of assay [1]: qHTS profiling of the MIPE4 collection as inhibitors of Plasmodium falciparum (DD2) proliferation (Rep 2) (AID 743346; call rule not given here). As to conditions: P. falciparum Dd2 in erythrocytes, SYBR Green DNA, 72 h; at 28.5 µM unless noted. In short, it runs like this:
(§1)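 Erythrocytes infected with P. falciparum (0.3% parasitemia, 2.5% hematocrit) incubated with compounds 72 h at 37 C, 5% CO2. Lysis with saponin/Triton buffer containing SYBR Green I, overnight at room temperature in the dark; DNA fluorescence (485/535 nm) normalised to 0.29 uM artemisinin and DMSO.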
(In general: qHTS replaces the single test concentration by a dilution series.)

Assay [2] can be described thus: qHTS profiling of the MIPE4 collection as inhibitors of Plasmodium falciparum (HB3) proliferation (AID 743347; call rule not given here;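 note: plate controls were DMSO vehicle wells for no effect and artemisinin wells for full effect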). As to conditions: P. falciparum HB3 in erythrocytes, SYBR Green DNA, 72 h; at 28.5 µM unless noted. In short, it runs like this: as §1
Assay [3] can be described thus: High-throughput drug toxicity screening in the BPDCN cell line Gen2.2 (AID 1224824; call rule not given here;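 note: cells exposed to compounds for 48 h before reading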). As to conditions: Gen2.2 BPDCN cells; at 45.8 µM (top of the series) unless noted. A digest of the protocol: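 Readout is ATP luminescence from Gen2.2 cells after two days of drug exposure in serum-containing medium at 37 °C. Values express percent activity, with vehicle defining full signal and 9.2 uM bortezomib defining zero.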

A short description of assay [4]: High-throughput drug toxicity screening in the BPDCN cell line Cal-1 (AID 1224825; call rule not given here). As to conditions: Cal-1 BPDCN cell viability, qHTS; at 45.8 µM (top of the series) unless noted. In short, it runs like this:
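Cal-1 cells, 500 per well in phenol-red-free RPMI with 10% FBS, exposed to compounds for 48 hours at 37C, 5% CO2. Viability read by CellTiter-Glo luminescence; percent activity normalized to DMSO (100%) and 9.2 uM bortezomib final (0%).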

The nature of assay [5]: qHTS assay for measurement of the activity of small molecule inhibitors on Zika virus induced Caspase-3 activity in human iPSC derived neural progenitor cells (hNPCs) (AID 1224857). Note: % of control where 0% means no effect; nearly all actives have a fitted effect of over 65% in size. In short, it runs like this:
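Human iPSC-derived neural progenitor cells pretreated 1 hr with compounds, then infected with Zika virus (2 FFU/cell) for 6 hours at 37 C. Caspase-3/7 measured by Caspase-Glo luminescence; % inhibition calculated from induction scaled to uninfected (0%) and infected (100%) wells.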

Assay [6] can be described thus: qHTS assay for measurement of the activity of small molecule inhibitors on Zika virus induced Caspase-3 activity in human astrocytoma cells (AID 1224859).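 Note: plate controls were ZIKV-infected untreated cells for no effect and uninfected cells for full effect.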 In short, it runs like this:
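SNB-19 astrocytoma cells, 250/well, pretreated 1 h with compounds, then Zika virus at 2 FFU/cell for 6 h at 37 C; Caspase-Glo 3/7 luminescence after 30 min; percent inhibition normalised to uninfected and infected controls.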

Assay [7] in a line: qHTS Screen of the MIPE 4.0 Collection Against Ewings Sarcoma (RDES) (AID 1259252).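 For viability (percent of control): 100% = DMSO-treated cells and 0% = medium-only wells without cells.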 Note: nearly all actives have a fitted effect of over 35% in size. Note: potency is the fitted concentration of half-maximal effect. A digest of the protocol: (§2)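 Viability screen: 48 h incubation at 37C, 95% humidity, 5% CO2 with serially titrated compound, followed by CellTiter-Glo readout.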
Assay [8] in a line: qHTS Screen of the MIPE 4.0 Collection Against Ewings Sarcoma (TC71) (AID 1259253).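 For viability (% of DMSO): 100% = DMSO-treated cells and 0% = medium-only wells without cells.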 Note: nearly all actives have a fitted effect of over 40% in size. Note: potency is the fitted concentration of half-maximal effect. A digest of the protocol:
as §2

Assay [9] can be described thus: qHTS Screen of the MIPE 4.0 Collection Against Ewings Sarcoma (EW8) (AID 1259255).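 For viability: 100% = DMSO-treated cells and 0% = medium-only wells without cells.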 Note: nearly all actives have a fitted effect of over 35% in size. Note: potency is the fitted concentration of half-maximal effect. A digest of the protocol:
as §2

Assay [10] can be described thus: qHTS Screen of the MIPE 4.0 Collection Against Ewings Sarcoma (TC32) (AID 1259256).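 For viability (percent of control): 100% = DMSO-treated cells and 0% = medium-only wells without cells.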 Note: nearly all actives have a fitted effect of over 45% in size. Note: potency is the fitted concentration of half-maximal effect. A digest of the protocol: as §2

With `C=CC[C@@H]1C=C(C)C[C@H](C)C[C@H](OC)[C@H]2O[C@@](O)(C(=O)C(=O)N3CCCC[C@H]3C(=O)O[C@H](C(C)=C[C@@H]3CC[C@H](O)[C@H](OC)C3)[C@@H](C)[C@@H](O)CC1=O)[C@@H](C)C[C@@H]2OC`, in [1], the parasite growth, % of control (lower = inhibition) was 10.3%. This compound returned a growth, % of control in assay [2] of 44.7%. Moreover, the cell viability, % of control (lower = more cytotoxic) in assay [3] amounted to 17.2%. Further, the viability (% of control) in assay [4] came out at 44.2%. Further, the Potency entry in assay [5] and in assay [6] was “inactive” throughout. Moreover, the Potency in [7] was 2.64 µM (active); in assay [8], 1.87 µM (active); in assay [9] it was 1.66 µM (active); in assay [10] it was 1.48 µM (active).
In the case of `C[C@@H]1C(=O)O[C@H]2CC34[C@H]5C[C@@H](C(C)(C)C)C36[C@H](OC(=O)[C@@H]6O)O[C@@]4(C(=O)O5)[C@]21O` (stereo partly specified), in [3], the cell viability, % of control (lower = more cytotoxic) amounted to 129%. Besides, the viability (% of control) in assay [4] is 69%. Besides, the Potency result in assay [5], in assay [6], in assay [7], in assay [8], in assay [9] and in [10] was “inactive” throughout.
As to `O=c1[nH]c(=O)n([C@H]2C[C@@H](O)[C@@H](CO)O2)cc1C=CBr`, the cell viability, % of control (lower = more cytotoxic) in assay [3] was found to be 164%. The viability (% of control) in [4] was found to be 115%. Also, the Potency result in assay [5], in assay [6], in [7], in [8], in assay [9] and in assay [10] was “inactive” in each case.
In the case of `CC(Oc1ccc(O)cc1)(P(=O)(O)O)P(=O)(O)O`, the parasite growth, % of control (lower = inhibition) in assay [1] amounted to 64.2%. Besides, the growth, % of control in [2] was found to be 98.7%. For the same compound, the cell viability, % of control (lower = more cytotoxic) in assay [3] worked out at 123%. Moreover, the viability (% of control) in [4] worked out at 107%. Also, the Potency entry in [5], in assay [6], in assay [7], in assay [8], in assay [9] and in assay [10] was “inactive” in each case.
As for `CON=C(C(=O)N[C@@H]1C(=O)N2C(C(=O)O)=C(Cn3ccc(=N)n3CCO)CS[C@H]12)c1csc(N)n1`, the cell viability, % of control (lower = more cytotoxic) in assay [3] turned out to be 137%. In addition, in [4], the viability (% of control) was 95.7%. In addition, the Potency entry in [5], in assay [6], in assay [7], in [8], in assay [9] and in assay [10] was “inactive” each time.
On to `CC(C)(C)[C@H](NC(=O)c1ccc(N)c(Cl)c1)C(=O)N1CCC[C@@H]1C(=O)N[C@H](C#N)CC(=O)O`, for which, in [1], the parasite growth, % of control (lower = inhibition) was found to be 108% [at 3.19 µM]. In [2], this compound came in with a growth, % of control of 588% [at 3.19 µM]. Further, the cell viability, % of control (lower = more cytotoxic) in [3] turned out to be 14.9% [at 3.51 µM]. Also, the viability (% of control) in assay [4] is 25% [at 3.51 µM]. The activity change, negative = inhibition in [5] was 12% [at 4.53 µM] (inactive); in assay [6], 53% [at 4.53 µM] (inactive). Besides, the viability (percent of control) in [7] is 112% [at 3.51 µM] (inactive); in assay [10], 127% [at 3.51 µM] (inactive). Also, the viability (% of DMSO) in assay [8] was 134% [at 3.51 µM] (inactive). For the same compound, the viability in [9] was 116% [at 3.51 µM] (inactive).
As to `COc1cc([C@@H]2c3cc4c(cc3[C@H](O)[C@H]3COC(=O)[C@@H]23)OCO4)cc(OC)c1OC`, the parasite growth, % of control (lower = inhibition) in assay [1] turned out to be 29.1%. Also, in assay [3], the cell viability, % of control (lower = more cytotoxic) was 21.3%. Besides, the viability (% of control) in assay [4] came to 11.1%. The Potency entry in assay [5] and in assay [6] was “inactive” in each case. Moreover, the Potency in assay [7] is 0.0743 µM (active); in assay [8] it was 0.187 µM (active); in [9] it was 0.105 µM (active); in assay [10], 0.0372 µM (active).
In the case of `CCN(CC)Cc1ccc2cc(COC(=O)Nc3ccc(C(=O)NO)cc3)ccc2c1`, the parasite growth, % of control (lower = inhibition) in assay [1] worked out at 6.48%. In addition, the growth, % of control in assay [2] was 7.88%. The cell viability, % of control (lower = more cytotoxic) in [3] worked out at 8.65%. Moreover, the viability (% of control) in assay [4] amounted to 4.07%. In addition, the Potency result in [5] and in [6] was “inactive” throughout. The Potency in [7] was 0.743 µM (active); in assay [8] it was 0.662 µM (active); in [9], 0.526 µM (active); in assay [10] it was 0.662 µM (active).
As to `CC(=O)O[C@H]1C[C@@H]2CC[C@H]3[C@H]4C[C@H]([N+]5(C)CCCCC5)[C@@H](OC(C)=O)[C@@]4(C)CC[C@@H]3[C@@]2(C)C[C@H]1[N+]1(C)CCCCC1`, the cell viability, % of control (lower = more cytotoxic) in assay [3] worked out at 232%. The viability (% of control) in [4] came out at 120%. In addition, the Potency result in [5] and in [6] was “inactive” each time. Also, the Potency in [7] was 1.32 µM (active); in [8], 1.05 µM (active); in assay [9], 2.64 µM (active); in [10], 2.35 µM (active).

What is called viability is a read-out of living cells in per cent, often relative to untreated cells.
